Measurements published in the supplement of paper PMC12636033.
± gives the standard deviation of the averaged measurements. Whole data set: some 33,000 sequences, median “E-score (rank enrichment, -0.5 to 0.5)” near -0.0028, cut for the highest 2% near 0.23. The sample as a whole holds a higher share of the highest values than the screen did.

These sequences were tested on 2Sb-muMax20 (muMax20 with two 1,3-bis(methyl)benzene Cys staples, A13C/A17C and Q88C/A92C, C-terminal Lys) (assay: PBM 8-mer E-score (E-score (rank enrichment, -0.5 to 0.5)); higher = stronger preferential binding).
Procedure: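 Protein binding microarray (universal PBM chip covering all 10-mers in fixed probe flanks) with chemically synthesized human Max(13-93) bHLH-LZ analogs (not full-length Max) bearing noncanonical residues (hArg, Tha, Aib, Nle at 65) and aromatic Cys staples. Read-out per 8-mer (and its reverse complement): E-score (rank-based enrichment, -0.5 to 0.5) and Z-score of median probe intensity.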

Sequence | PBM 8-mer E-score
ATGCATAC | 0.253 ± 0.0083
GATAGCCC | 0.0239 ± 0.026
CACCCCCA | -0.148 ± 0.025
CCCCTTCC | -0.0525 ± 0.1
AAGGGGCT | 0.276 ± 0.0072
AAATCGAC | 0.0123 ± 0.035
ATCACGTC | 0.0586 ± 0.042
CACCCATG | -0.0354 ± 0.1
ACGTGGTC | 0.111 ± 0.0094
GTAGGGTA | 0.266 ± 0.013
CAGGAATA | -0.0263 ± 0.13
AGAAATAC | 0.0203 ± 0.03
GTATATAC | 0.296 ± 0.039
ACAGTCAC | 0.0067 ± 0.018
CAACAGAC | 0.0401 ± 0.00088
CACTAGGC | -0.0625 ± 0.012
CTAACTAA | 0.0585 ± 0.065
TGTAGAAA | 0.236 ± 0.0088
CCAAACTA | 0.234 ± 0.0031
TAATATTA | 0.35 ± 0.0053
CGATTCCC | 0.142 ± 0.0041
AGGGTTGC | -0.0164 ± 0.024

Sequence | PBM 8-mer E-score
CACAACAA | 0.212 ± 0.0096
CTCCCGGC | -0.268 ± 0.0042
AACAATTG | 0.143 ± 0.022
GTCGAGAC | 0.0609 ± 0.045
ATAATGTC | 0.238 ± 0.021
CAGTAAGC | 0.00962 ± 0.05
AATAGTTG | 0.256 ± 0.032
CTCGTGCA | 0.0182 ± 0.011
GCATTTTA | 0.151 ± 0.0045
AAACATAG | 0.0193 ± 0.016
AATTGTAG | 0.0147 ± 0.034
TTCCCCAA | 0.32 ± 0.021
AGTATAAC | -0.0733 ± 0.029
CAGCCATC | 0.0539 ± 0.04
GACATACA | 0.235 ± 0.0046
ATTGCATG | 0.13 ± 0.006
CAATGCTC | -0.0184 ± 0.021
CTGTGGTC | -0.235 ± 0.017
AAACTTGC | 0.254 ± 0.025
ATTTGGGA | 0.209 ± 0.0036
CATAAAAG | 0.00379 ± 0.14
CATGCCCG | 0.114 ± 0.033

Sequence | PBM 8-mer E-score
ACTATACG | 0.156 ± 0.033
GATCCCCA | 0.153 ± 0.12
ACTATAGA | 0.118 ± 0.11
ATGTAATG | 0.155 ± 0.013
ACAGTACC | -0.0999 ± 0.06
ACGTGGAC | 0.15 ± 0.054
GGACTCAA | -0.0969 ± 0.07
CCTCGACG | -0.141 ± 0.026
ACAATAAT | 0.2723 ± 0.0017
GCTAGAAC | -0.0972 ± 0.085
CATACTCG | 0.0129 ± 0.075
GGGAAGGA | 0.0711 ± 0.073
ATGGGGTC | 0.0475 ± 0.043
CAATTCCG | -0.0516 ± 0.045
CGCCGGAG | -0.226 ± 0.023
AATTAAGC | 0.121 ± 0.063
AGGGCGGG | 0.272 ± 0.091
AAAGGGCT | 0.0103 ± 0.021
ACCCCGCC | 0.318 ± 0.056
TACTAATA | 0.112 ± 0.037
CACCTCTG | -0.0833 ± 0.03
AGGTGCGG | 0.0251 ± 0.022

Sequence | PBM 8-mer E-score
AACATGTT | 0.122 ± 0.0036
ACCCCACC | 0.22 ± 0.074
CCCCGTAA | 0.276 ± 0.014
ACACAAGA | 0.0809 ± 0.01
AATATCCG | -0.0514 ± 0.051
TAGGTATA | 0.138 ± 0.011
CTCCCCCA | -0.142 ± 0.09
CGATCCAA | -0.286 ± 0.0083
AACGTTCA | 0.0627 ± 0.039
ATGCCATA | 0.246 ± 0.022
CGGCACAG | -0.151 ± 0.028
ACGTGTGC | 0.2375 ± 0.00032
ACATACCC | -0.0475 ± 0.056
ATCCCACC | 0.193 ± 0.054
AGCACGTA | 0.128 ± 0.038
ACCCATTA | 0.161 ± 0.015
CATGTCGA | -0.00545 ± 0.041
AGACGTAC | -0.0467 ± 0.078
GGCCCATA | -0.0795 ± 0.036
AATGGACA | 0.0255 ± 0.059
CAATGGTA | 0.0764 ± 0.11
GTGCTAAC | -0.0619 ± 0.0065
